Compound activity from PubChem.
In the library only some 5.7% were active in any assay of this set; here they are far more common.
Nrf2 inh: Nrf2 pathway inhibition | 360,000 tested, 2.1% active | Potency, µM (highest dose often 46 µM), without a hit: at the highest dose activity change, negative = inhibition, usual class: inhibitors | A549 ARE-Fluc reporter, luciferase luminescence, 18-24 h; further: potency means the concentration at half of the fitted maximal effect; nearly all actives have a fitted effect of over 60% in size
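A549 ARE_Fluc cells (5000/well, 5% FBS OPTI-MEM) pre-incubated 2 h, then treated with compounds 18-24 h at 37C/5% CO2 in concentration-response. CellTiter-Fluor viability read first; BugLite luciferase luminescence after 15 min at room temperature gives Nrf2 activity.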
A549 tox: A549 cytotoxicity, counter-screen for Nrf2 inhibitors. A549 ARE-Fluc cells, CellTiter-Fluor viability, 18-24 h. AID 504648. 390,000 tested, 0.16% active. Potency, µM (highest dose often 46 µM), inactives show at the top dose activity change, negative = cytotoxicity, most hits filed as inhibitors; further: potency means the concentration at half of the fitted maximal effect
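Cytotoxicity counterscreen: CellTiter-Fluor fluorescence was measured in A549 ARE_Fluc cells after 18-24 h of compound exposure in a concentration series. The subsequent BugLite luminescent read reports ARE-luciferase activity.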
PI4K2A inh: PI4K2A (human) kinase inhibition; Q9BTU6; purified PI4K2A, ADP-Glo luminescence, 1 h; stronger effect = lower value; activity change, negative = inhibition, % at 76.9 µM; 420,000 tested, 0.13% active; in the data active means activity change below about -50%; inconclusive means mostly about -30% to -49%;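 further: -100% = wells without enzyme as full effect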
Target sequence (Q9BTU6 whole entry, looked up): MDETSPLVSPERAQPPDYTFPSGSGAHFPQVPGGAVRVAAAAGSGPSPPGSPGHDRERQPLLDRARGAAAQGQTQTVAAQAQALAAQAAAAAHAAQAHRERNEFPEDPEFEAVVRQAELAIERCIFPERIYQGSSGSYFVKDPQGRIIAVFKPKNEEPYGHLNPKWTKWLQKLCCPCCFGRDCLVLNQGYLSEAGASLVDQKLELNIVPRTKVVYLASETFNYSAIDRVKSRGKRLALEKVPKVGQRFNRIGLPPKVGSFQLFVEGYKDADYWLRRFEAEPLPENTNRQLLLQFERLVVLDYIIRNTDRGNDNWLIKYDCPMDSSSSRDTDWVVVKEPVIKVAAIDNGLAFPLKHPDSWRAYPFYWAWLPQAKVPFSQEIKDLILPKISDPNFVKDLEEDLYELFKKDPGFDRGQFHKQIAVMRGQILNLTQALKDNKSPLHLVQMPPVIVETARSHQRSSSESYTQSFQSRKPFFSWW
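PI4K2A activity was measured by ADP-Glo luminescence: enzyme (4 ug/mL stock) and phosphatidylinositol (1.2 mM stock) in Tris pH 7.5/MgCl2/EGTA/Triton X-100 buffer were reacted with ATP (300 microM stock) for one hour at ambient temperature.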
KB-V1 cytotox: kills drug-selected multidrug resistant KB-V1 cells; KB-V1 MDR cells viability, CellTiter-Glo, 72 h; Potency, µM (top dose mostly 46.1 µM), actives largely listed as cytotoxic; 400,000 tested, 3.4% active; AID 1347076; further: potency means the concentration at half of the fitted maximal effect; nearly all actives have a fitted effect of over 60% in size
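Readout: CellTiter-Glo luminescence, 10 min after addition. Cells: KB-V1 MDR subline, 72 h at 37 degrees C with compound. Analysis: corrected, normalized data fitted to concentration-effect curves.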
KB-3-1 tox: kills parental KB-3-1 adenocarcinoma cells; KB-3-1 viability, CellTiter-Glo ATP luminescence, 72 h; Potency, µM (top dose mostly 46.1 µM), most hits filed as cytotoxic; 400,000 tested, 1.4% active; AID 1347075; further: potency means the concentration at half of the fitted maximal effect; nearly all actives have a fitted effect of over 60% in size
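72 h, 37 °C compound treatment of KB-3-1 parental cells; CellTiter-Glo added, 10 min, luminescence read. Data corrected against DMSO-only plates and normalized before curve fitting.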
Giardia killer: Giardia lamblia killing | Giardia lamblia trophozoite viability | activity change, % at 7.66 µM, hits read low | 340,000 tested, 0.15% active; in the data active means activity change below about -80%; inconclusive means between about -30% and that limit;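 further: parasites exposed to compound for two days anaerobically before the ATP read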
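Killing of trophozoites was scored by loss of ATP luminescence after a 48 hrs anaerobic exposure to compounds at 37 deg C, using 100 cells per well.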
* = called active by the depositor; i = inactive; ? = inconclusive; nt = no result given. Unless noted, the call rests on the fitted dose curve; in most records, active means well fitted curve in the direction sought with a large enough effect; inconclusive means small, poorly fitted or top-dose-only effect, or another doubt; inactive means no such curve, though single readings can be large; an effect the other way counts as inactive or inconclusive. Unless noted, on the % scale 0 is the no-effect control and ±100 the full control effect.

SMILES	Nrf2 inh	A549 tox	PI4K2A inh	KB-V1 cytotox	KB-3-1 tox	Giardia killer
Cc1nn(-c2ccccc2)c(N2CCCC2)c1/C=N/NC(=O)c1cccc(S(=O)(=O)Nc2ccc(Cl)cc2)c1	5.8µM*	?	-0.8	i	i	3.2
O=S(=O)(Nc1cccc2ccccc12)c1ccc2ccccc2c1	?	-18.3%	nt	nt	nt	-19.2
COCC#Cc1ccc(CC[C@H]2O[C@H]3CC[C@@H](CO)O[C@H]3C[C@H]2n2cc(C3CC3)nn2)cc1	nt	nt	-17.1	nt	nt	nt
COc1ccc(NC(=O)Cc2ccc(C)cc2)cc1S(=O)(=O)N1CCCCC1	-20.5%	-2.4%	1.4	?	i	?
O=C1/C(=C\c2ccccc2)CCc2c1[nH]c1ccccc21	?	nt	1.0	?	1.3µM*	1.8
CNC(=O)CSCc1cnn(-c2ccccc2)c1-n1cccc1	5.2%	-2.3%	0.2	16.4µM*	i	-16.2
CN(C)c1cccc(-c2cnc(N3CCC(c4ncc[nH]4)CC3)s2)c1	nt	nt	nt	i	i	nt
O=C(c1ccco1)N1CCN(c2nc(C3CC3)nc3sc4c(c23)CCCC4)CC1	23.1µM*	?	-1.9	20.6µM*	i	2.2
N#Cc1nc(Nc2cc(F)cc(F)c2)c2ncn(CCO)c2n1	-5.7%	-19.8%	nt	?	14.6µM*	nt
CCN(Cc1ccccc1)C(=O)C1CCN(C/C(C)=C/c2ccccc2)CC1	-0.6%	-5.8%	5.7	?	i	-0.8
O=C(c1ccccc1)N1CCN(c2nc(-c3cccs3)nc3ccccc23)CC1	?	-11.1%	nt	nt	nt	nt
O=C(O)c1c(O)c(-c2ccccc2)nc2ccccc12	nt	nt	-0.4	nt	nt	nt
Cc1ccccc1Cn1c(=O)n(-c2ccc(Cl)cc2)c(=O)c2c3c(sc21)CCCC3	10.2%	-3.7%	-2.7	i	i	nt
O=S(=O)(Nc1ccc(-c2csc(-c3ccccc3)n2)cc1)c1ccc(F)cc1	-20.9%	-13.2%	1.9	?	?	-5.6
O=C(c1cc2c(s1)-c1ccccc1S(=O)(=O)C2)N1CCN(Cc2ccccc2)CC1	18.4µM*	-15.0%	1.5	?	?	2.2
Cc1ccc2c(c1)N(CCCC(=O)NCc1c(F)cccc1F)C(=O)CO2	nt	nt	1.6	nt	nt	nt
COC(=O)c1ccc2nc(-c3ccc(Cl)cc3)c(Cc3ccsc3)n2c1	nt	nt	-0.1	20.6µM*	?	nt
COc1ccc2c(c1)[nH]c1c(N3CCSCC3)ncnc12	20.6µM*	?	-3.6	?	i	4.2
Cc1ccn2cc(CNS(=O)(=O)c3ccc4ccccc4c3)nc2c1	10.7%	11.4%	0.9	?	i	-12.8
C1=CN2CC=Cc3cc(/C=C/c4ccnc5ccccc45)cc(c32)C1	nt	nt	nt	i	i	nt
COc1ccc(OC)c(S(=O)(=O)N2CCN(S(=O)(=O)c3ccc4c(c3)OCCO4)CC2)c1	-8.4%	0.0%	nt	nt	nt	nt
CCCCC(=O)Nc1nn(CC(C)C)c2nc3ccccc3cc12	-3.9%	-11.7%	-5.6	16.4µM*	i	-2.6
Cc1ccc(NC2=NC3(CCCCC3)N=C(N)N2)c(C)c1	22.6%	0.5%	-10.9	i	7.31µM*	-1.1
CCOc1cc(N2CCOCC2)c(OCC)cc1NC(=O)c1ccccc1C	-12.4%	-1.3%	2.4	?	i	14.0
Cc1ccc(S(=O)(=O)/N=C(\N)Nc2nc(C)c3cc(C)c(C)cc3n2)cc1	nt	-0.1%	5.3	i	i	10.0
Clc1ccc(OCCn2cnc3ccccc32)c(Cl)c1	?	-1.0%	6.9	16.4µM*	?	-9.1
O=[N+]([O-])c1ccccc1-c1ccc(C(=S)N2CCCC2)o1	?	1.0%	-15.4	i	i	-14.6
O=C(NCc1cccs1)C1CC(c2ccccc2O)=NO1 (stereo not given)	-2.6%	-4.1%	4.8	?	16.4µM*	-3.6
